Results published in the supplement of paper PMC13380429.

Tested on: Vero E6 infected with SARS-CoV-2
Experiment: inhibition of SARS-CoV-2 cytopathic effect; higher = more antiviral protection, active = above 15
Conditions: 48 h

Measured: inhibition of SARS-CoV-2 cytopathic effect

O=C(c1ccc(F)c(F)c1Nc1ccc(I)cc1F)N1CC(O)([C@@H]2CCCCN2)C1 [cobimetinib]
inactive: 1 nM -0.38% | 8.33 nM -3.42% | 100 nM -9.73% | 833.33 nM -11.8% | 10000 nM -12.2%

CC1=CC(=O)c2ccccc2C1=O [menadione]
inactive: 1 nM 1% | 8.33 nM 1.27% | 100 nM -0.28% | 833.33 nM -0.16% | 10000 nM -2.15%

CS(=O)(=O)c1ccc(-c2cc(Br)sc2-c2ccc(F)cc2)cc1
inactive: 1 nM 3.29% | 8.33 nM -0.45% | 100 nM -5.25% | 833.33 nM -3.46% | 10000 nM -5.5%

CC(=O)Nc1ccc(C(=O)O)cc1 [acedoben]
inactive: 1 nM -1.13% | 8.33 nM 3.16% | 100 nM 1.58% | 833.33 nM 0.73% | 10000 nM 3.31%

CN1Cc2c(C(=O)OC(C)(C)C)ncn2-c2ccsc2C1=O
inactive: 1 nM 2.57% | 8.33 nM 3.55% | 100 nM 1.79% | 833.33 nM 1.66% | 10000 nM -0.64%

C=CC[N@@+]12CC[C@@]34c5ccccc5N5/C=C6/[C@H]7C[C@H]8[C@@]9(CC[N@@+]8(CC=C)C/C7=C/CO)c7ccccc7N(/C=C(/[C@@H](C[C@@H]31)/C(=C\CO)C2)[C@H]54)[C@@H]69 [alcuronium]
inactive: 1 nM 1.2% | 8.33 nM -0.77% | 100 nM -0.24% | 833.33 nM -0.81% | 10000 nM 4.13%

COc1cc(C)[nH]c(=O)c1CNC(=O)c1c(C)n([C@H](C)C2CCOCC2)c2ccccc12
inactive: 1 nM -1.12% | 8.33 nM -1.57% | 100 nM 0.4% | 833.33 nM -4.34% | 10000 nM -4.06%

COc1ccccc1N1CCN(CCCNc2cc(=O)n(C)c(=O)n2C)CC1 [urapidil]
inactive: 1 nM 0.14% | 8.33 nM -1.36% | 100 nM -0.45% | 833.33 nM 2.04% | 10000 nM -0.1%

Nc1ncnc2nc(-c3ccc(N4CCOCC4)nc3)cc(-c3cccc(Br)c3)c12
inactive: 1 nM -0.77% | 8.33 nM -1.24% | 100 nM -5% | 833.33 nM -0.05% | 10000 nM -1.01%

Clc1ccc(CO/N=C(\Cn2ccnc2)c2ccc(Cl)cc2Cl)c(Cl)c1 [oxiconazole]
inactive: 1 nM -0.54% | 8.33 nM 0.43% | 100 nM 1.05% | 833.33 nM 0.68% | 10000 nM -1.24%

CC(C)c1ccc(NC(=O)Cn2cnc3c2c(=O)n(C)c(=O)n3C)cc1
inactive: 1 nM -0.13% | 8.33 nM 1.6% | 100 nM 1.39% | 833.33 nM 2.45% | 10000 nM 3.83%

C=C1/C(=C\C=C2/CCC[C@]3(C)[C@@H]([C@H](C)CC[C@@H](O)C(C)C)CC[C@@H]23)C[C@@H](O)C[C@@H]1O [tacalcitol]
inactive: 1 nM -1.15% | 8.33 nM -0.65% | 100 nM 1.63% | 833.33 nM 1.18% | 10000 nM 1.31%
